This is a sample that favours compounds with a hit; in the whole collection about 2.4% have one here.
ADAM10 inh = inhibitors of human ADAM10 | O14672 | recombinant ADAM10, EDANS/DABCYL FRET peptide cleavage, 3 h | inhibition, % at 7 µM | 370,000 compounds, 0.62% hits;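 active = inhibition above a per-campaign cutoff equal to the mean of compounds falling between control-based bounds plus 3 SD, cut at about 20% in these data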;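 note: 0% = DMSO wells while the 100% control is not disclosed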
Target sequence (O14672 214-748 limits assumed): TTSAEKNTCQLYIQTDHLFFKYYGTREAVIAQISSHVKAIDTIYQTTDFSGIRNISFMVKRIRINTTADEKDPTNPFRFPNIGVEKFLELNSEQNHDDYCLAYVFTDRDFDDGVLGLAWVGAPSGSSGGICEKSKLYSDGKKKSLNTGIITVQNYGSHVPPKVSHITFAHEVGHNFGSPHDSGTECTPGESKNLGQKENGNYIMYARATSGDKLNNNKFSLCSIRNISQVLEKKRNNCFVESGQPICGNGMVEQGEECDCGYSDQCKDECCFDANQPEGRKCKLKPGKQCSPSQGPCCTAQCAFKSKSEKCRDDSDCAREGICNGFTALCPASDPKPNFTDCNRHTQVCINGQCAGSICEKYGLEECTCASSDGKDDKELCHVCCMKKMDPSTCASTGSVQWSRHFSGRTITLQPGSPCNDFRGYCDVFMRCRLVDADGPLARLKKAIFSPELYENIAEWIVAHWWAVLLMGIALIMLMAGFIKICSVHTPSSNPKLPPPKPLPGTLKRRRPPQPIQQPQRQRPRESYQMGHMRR
A3G deaminase = blocks human APOBEC3G single-stranded DNA deamination; Q9HC16; recombinant A3G, ssDNA deamination FAM/TAMRA fluorescence; inhibition, % at 20 µM; 330,000 compounds, 0.28% hits;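 active = inhibition of at least 40% at 20 µM, with no more than 30% in the related APOBEC3A deaminase screen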;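 note: plate controls were DMSO wells with A3G for no effect and wells lacking A3G enzyme for full effect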
ADAM17 inh = inhibits human ADAM17. P78536. recombinant ADAM17, EDANS/DABCYL FRET peptide cleavage. inhibition, % at 6.95 µM. 370,000 compounds, 0.83% hits. AID 720648;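 active = inhibition above the mean of compounds lying between control limits plus 3 SD, set per campaign, cut at about 8.5% in these data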;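 note: 0% = DMSO-only wells as the low control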
APOBEC3A inh = inhibitors of human APOBEC3A DNA deaminase; recombinant A3A, FAM/TAMRA ssDNA deamination fluorescence; AID 493011; P31941; inhibition, % at 20 µM; 330,000 compounds, 0.41% hits;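 active = at least 40% inhibition at 20 µM here, with at most 30% in a related deaminase screen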;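 note: plate controls were A3A with DMSO for no effect and wells lacking A3A enzyme for full effect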
NRP1-CendR mod = modulators of CendR peptide binding to human neuropilin-1. AID 602438. 360,000 compounds, 0.85% hits. O14786. inhibition, % at 25 µM. FAM-RPARPAR peptide binding to NRP-1, fluorescence polarization;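 active = inhibition or corrected inhibition above about 18%, plus a signal ratio from 0.5 to 1.5, limit read from the data, passing the limit was not always enough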
ADAM10 counter = ADAM10 inhibition, counter-screen for ADAM17 exosite hits | shares compounds with ADAM17 inh | recombinant ADAM10, EDANS/DABCYL FRET peptide cleavage, 3 h | inhibition, % at 6.95 µM | 2,900 compounds, 47% hits | AID 743256;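 active = mean inhibition over the triplicate runs exceeds the activity threshold set in the earlier primary screen, cut at about 20% in these data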;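 note: 0% = DMSO wells and 100% = marimastat wells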
ADAM17 confirm = human ADAM17 inhibition, confirmation | shares compounds with ADAM17 inh | recombinant ADAM17, EDANS/DABCYL QFRET peptide cleavage | inhibition, % at 6.95 µM | 2,900 compounds, 65% hits | AID 743257;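 active = mean inhibition across replicates above the hit cutoff set in the primary screen, cut at about 8.5% in these data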;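 note: 0% = DMSO wells and 100% = marimastat wells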
* = called active by the depositor.

`Cc1oc(-c2ccc(-c3ccccc3)cc2)nc1CN1CCN(CC(=O)N(C)C)CC1` gave ADAM10 inh -4, A3G deaminase -3, ADAM17 inh -2, APOBEC3A inh 7 and NRP1-CendR mod 12.
O=C(Nc1ccc(Oc2ccccc2)nc1)C1CCN(Cc2ccccc2)CC1 was read as ADAM10 inh -5, A3G deaminase -2, ADAM17 inh 1, APOBEC3A inh 0 and NRP1-CendR mod -6.
Screening COc1cccc(-c2ccc(CN3C(C(C)C)C(=O)N(Cc4cn(CCC5OCCO5)nn4)CCS3(=O)=O)cc2)c1OC (centres undefined) returned ADAM10 inh 8, ADAM17 inh 13*, NRP1-CendR mod -5, ADAM10 counter 14 and ADAM17 confirm 7.
Screening CC(C)=CCc1cc([C@@H]2COc3c(ccc4c3C=CC(C)(C)O4)C2)c(O)cc1O returned ADAM10 inh 13, A3G deaminase -1, ADAM17 inh 13*, APOBEC3A inh 3, NRP1-CendR mod -1, ADAM10 counter 13 and ADAM17 confirm 8.
For COc1ccccc1NC(=O)Cc1nnc(SCC(=O)Nc2ccccc2F)n1C the results were ADAM10 inh 11, A3G deaminase -6, ADAM17 inh -1, APOBEC3A inh 3 and NRP1-CendR mod 4.
`O=C(Nc1ccc(S(=O)(=O)C(F)F)cc1)c1cccc(S(=O)(=O)N2CCOCC2)c1` gave ADAM10 inh 13, A3G deaminase -8, ADAM17 inh 12*, APOBEC3A inh -3, NRP1-CendR mod 10, ADAM10 counter 14 and ADAM17 confirm 9.0*.
Cc1ccccc1-c1nnn(Cc2ccc(F)cc2Cl)n1 was read as ADAM10 inh 11, A3G deaminase -7, ADAM17 inh 10*, APOBEC3A inh -4, NRP1-CendR mod 15, ADAM10 counter 18 and ADAM17 confirm 11*.
Screening O=C(O)CSc1nnc(COc2cccc3cccnc23)n1-c1cccc(C(F)(F)F)c1 returned ADAM10 inh -11, A3G deaminase -7, ADAM17 inh -3 and APOBEC3A inh -2.
`O=c1cc(N2CCN(c3cccc(Cl)c3Cl)CC2)[nH]c(=O)n1C1CCCCC1` gave ADAM10 inh 2 and ADAM17 inh -2.
O=C(Cc1noc2ccccc12)NNC(=S)Nc1ccc(Cl)cc1 was read as ADAM10 inh 14, A3G deaminase -9, ADAM17 inh 12*, APOBEC3A inh 0, NRP1-CendR mod 0, ADAM10 counter 3 and ADAM17 confirm 1.
Screening CC(C)Oc1ccc(CNC(=S)Nc2ccccc2)cc1Cl returned ADAM10 inh 2, A3G deaminase -1, ADAM17 inh 0, APOBEC3A inh 20 and NRP1-CendR mod 8.
COc1ccccc1NC(=O)N(C)C[C@@H]1OCc2cnnn2CCCC(=O)N([C@@H](C)CO)C[C@H]1C was read as ADAM10 inh -1, ADAM17 inh 8.8*, NRP1-CendR mod -23, ADAM10 counter -5 and ADAM17 confirm -2.
Screening CC(=O)c1ccc(NC(=O)C(C)OC(=O)C2CCN(c3ccc(C(F)(F)F)cn3)CC2)cc1 (centres undefined) returned ADAM10 inh 12, A3G deaminase -10, ADAM17 inh 9.0*, APOBEC3A inh 10, NRP1-CendR mod 2, ADAM10 counter 14 and ADAM17 confirm 9.1*.
For NNC(=O)[C@@H]1C[C@@H]1c1ccccc1 the results were ADAM10 inh -4, A3G deaminase -8, ADAM17 inh -1, APOBEC3A inh -4 and NRP1-CendR mod 8.
COc1ccccc1NC(=O)c1ccc(NC(=O)COC(=O)CCC2CCCC2)cc1 was read as ADAM10 inh 13, A3G deaminase -6, ADAM17 inh 9.4*, APOBEC3A inh -3, NRP1-CendR mod 7, ADAM10 counter 27* and ADAM17 confirm 15*.
`CC1Sc2ccc(S(=O)(=O)N3CCC(C(=O)NCC(C)c4ccccc4)CC3)cc2NC1=O` (centres undefined) gave ADAM10 inh 10, A3G deaminase 6, ADAM17 inh 16*, APOBEC3A inh 0, NRP1-CendR mod 0, ADAM10 counter -6 and ADAM17 confirm 1.
CN(C)c1ccc(S(=O)(=O)NCC(=O)OCC(=O)Nc2cc(Cl)cc(Cl)c2)cc1[N+](=O)[O-] was read as ADAM10 inh 20, A3G deaminase -3, ADAM17 inh 9.9*, APOBEC3A inh -2, NRP1-CendR mod -4, ADAM10 counter 42* and ADAM17 confirm 23*.
`COc1ccc(C2c3c(-c4ccccc4O)n[nH]c3C(=O)N2CCc2ccc(OC)c(OC)c2)cc1` (centres undefined) gave ADAM10 inh 24*, A3G deaminase -2, ADAM17 inh 12*, APOBEC3A inh -1, NRP1-CendR mod 6, ADAM10 counter 23* and ADAM17 confirm 15*.
`CCCCCCCCN1C(=O)[C@@H](CC(=O)NCc2cccc(C(F)(F)F)c2)C[C@@]2(C(=O)OC)C1=C[C@H](COCc1ccccc1)O[C@@H]2C` gave ADAM10 inh 8 and ADAM17 inh 4.
`CC1=C(C(=O)N(C)C)CC(CC(=O)NCCCCc2ccccc2)C(=O)N1Cc1ccc(C(C)(C)C)cc1` (centres undefined) gave ADAM10 inh -2, ADAM17 inh 11*, NRP1-CendR mod -5, ADAM10 counter 26* and ADAM17 confirm 12*.
`C/C(=N\NC(=O)c1cc(O)ccc1O)c1cccc(NC(=O)c2ccc(Cl)cc2)c1` gave ADAM10 inh -48, A3G deaminase 6, ADAM17 inh -24, APOBEC3A inh 10 and NRP1-CendR mod 11.
CCc1cc(C(=O)OC)c(NC(=O)c2cc(Br)cs2)s1 was read as A3G deaminase 1, APOBEC3A inh 7 and NRP1-CendR mod 6.
For C=CC[C@@H](CC(=O)N(CCO)Cc1ccccc1)C(=O)N[C@H](COC(=O)[C@H](CC=C)CC(=O)OC(C)(C)C)Cc1c[nH]c2ccccc12 the results were ADAM10 inh 17, A3G deaminase -7, ADAM17 inh 9.9*, APOBEC3A inh -6, NRP1-CendR mod -10, ADAM10 counter 48* and ADAM17 confirm 23*.

Compound activity: PubChem, several laboratories
